Experimental findings from PubChem BioAssay are described below.

For orientation: inhibition means the relative decrease from the control value, in per cent.

Values without a mark were called inactive. For some of these results: Measured potencies and affinities stand elsewhere. The source made the active and inactive calls. Unless noted, no rule for the calls is given here.

The nature of assay [1]: antimalarial activity against Dd2 strain (AID 2302;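 active = growth inhibition above 50% at the single 2 µM test dose, taken to imply half-maximal potency below 2 µM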;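 also: 0% = DMSO untreated growth and 100% = chloroquine plus artemisinin killed control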). Particulars: P. falciparum Dd2 in RBCs, LDH growth readout, 72 h; at 2 µM; active compounds read high.
Assay [2] can be described thus: HepG2 cytotoxicity, primary screen, cytotoxicity control for P. falciparum antimalarial project, cell-based, ATP luminescence (AID 2303;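 active = inhibition above 50%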;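 also: 0% = DMSO wells and 100% = digitonin-killed cells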). The following applies: HepG2 viability, 24-48 h, at 10 µM, active compounds read high.
Assay [3] has as its target L-lactate dehydrogenase (Plasmodium falciparum (isolate CDC / Honduras)) (UniProt Q27743). The experiment in a line: PfLDH activity inhibition – cell lysate, 3D7 strain, counter-screen for P. falciparum growth inhibition project (AID 2304).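 Also: 0% = vehicle and 100% = reference inhibitor.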 The following applies: P. falciparum 3D7 crude extract, LDH APAD/NBT absorbance; at 2 µM; active compounds read high.
The nature of assay [4]: inhibition of 3D7 malaria parasite growth – strain 3D7 (AID 2306).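 Also: 0% = DMSO wells and 100% = chloroquine plus artemisinin control wells.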 The following applies: P. falciparum 3D7 erythrocytic growth, LDH absorbance, 72 h; at 2 µM; active compounds read high.
Assay [5] has as its target Calcium-dependent protein kinase 1 (Plasmodium falciparum (isolate 3D7)) (UniProt P62344). Kind of assay: PfCDPK1 kinase inhibitors, biochemical, TCAMS library (AID 1159585; cut-off not given, nearly all actives have IC50 up to about 0.98 µM;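 also: inhibitors leave more ATP so luminescence rises with inhibition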). Particulars: recombinant PfCDPK1, Kinase-Glo ATP depletion luminescence. (In general: In Kinase-Glo more light means more ATP remaining.)
Assay [6] deals with Plasmodium falciparum protein kinase 6 (PK6, PF3D7_1337100) (UniProt Q8IDW1). The experiment in a line: PfPK6 kinase inhibitors, biochemical, TCAMS library (AID 1159586). Particulars: recombinant PfPK6, Kinase-Glo ATP depletion luminescence.
Plasmodium falciparum protein kinase 6 (PK6, PF3D7_1337100), sequence (Q8IDW1 1-305): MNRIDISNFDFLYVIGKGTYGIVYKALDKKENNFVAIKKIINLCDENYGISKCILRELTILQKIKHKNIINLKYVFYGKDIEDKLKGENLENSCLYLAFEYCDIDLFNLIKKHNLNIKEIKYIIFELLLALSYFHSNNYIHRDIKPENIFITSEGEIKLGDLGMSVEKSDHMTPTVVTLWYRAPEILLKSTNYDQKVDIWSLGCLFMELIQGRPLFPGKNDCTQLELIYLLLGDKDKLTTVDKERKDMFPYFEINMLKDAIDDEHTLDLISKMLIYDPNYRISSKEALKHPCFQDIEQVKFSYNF
For assay [7], the target named is Protein kinase 7 (PK7), Plasmodium falciparum 3D7 (PF3D7_0213400) (UniProt Q7YTF7). Kind of assay: inhibition of Plasmodium PK7 catalytic activity – biochemical, TCAMS antimalarial set, Kinase-Glo luminescence (AID 1159587). The following applies: recombinant PfPK7, Kinase-Glo ATP depletion luminescence.
Protein kinase 7 (PK7), Plasmodium falciparum 3D7 (PF3D7_0213400), sequence (Q7YTF7 1-343): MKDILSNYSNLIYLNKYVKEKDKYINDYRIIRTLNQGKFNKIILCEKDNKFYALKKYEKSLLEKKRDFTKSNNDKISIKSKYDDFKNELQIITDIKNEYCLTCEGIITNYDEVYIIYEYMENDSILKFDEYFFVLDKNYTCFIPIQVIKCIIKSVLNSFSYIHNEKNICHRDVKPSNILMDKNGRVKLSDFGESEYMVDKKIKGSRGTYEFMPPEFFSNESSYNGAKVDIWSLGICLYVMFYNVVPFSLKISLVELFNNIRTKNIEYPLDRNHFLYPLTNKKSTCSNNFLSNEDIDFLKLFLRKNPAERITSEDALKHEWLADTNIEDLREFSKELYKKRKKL
Assay [8] has as its target Calcium-dependent protein kinase 4 (Plasmodium falciparum (isolate 3D7)) (UniProt Q8IBS5). The experiment in a line: PfCDPK4 kinase inhibitors, biochemical, TCAMS library (AID 1159588; cut-off not given, nearly all actives have IC50 up to about 0.91 µM). Particulars: recombinant PfCDPK4, Kinase-Glo ATP depletion luminescence.

Calcium-dependent protein kinase 4 (Plasmodium falciparum (isolate 3D7)), sequence (Q8IBS5 whole entry, looked up): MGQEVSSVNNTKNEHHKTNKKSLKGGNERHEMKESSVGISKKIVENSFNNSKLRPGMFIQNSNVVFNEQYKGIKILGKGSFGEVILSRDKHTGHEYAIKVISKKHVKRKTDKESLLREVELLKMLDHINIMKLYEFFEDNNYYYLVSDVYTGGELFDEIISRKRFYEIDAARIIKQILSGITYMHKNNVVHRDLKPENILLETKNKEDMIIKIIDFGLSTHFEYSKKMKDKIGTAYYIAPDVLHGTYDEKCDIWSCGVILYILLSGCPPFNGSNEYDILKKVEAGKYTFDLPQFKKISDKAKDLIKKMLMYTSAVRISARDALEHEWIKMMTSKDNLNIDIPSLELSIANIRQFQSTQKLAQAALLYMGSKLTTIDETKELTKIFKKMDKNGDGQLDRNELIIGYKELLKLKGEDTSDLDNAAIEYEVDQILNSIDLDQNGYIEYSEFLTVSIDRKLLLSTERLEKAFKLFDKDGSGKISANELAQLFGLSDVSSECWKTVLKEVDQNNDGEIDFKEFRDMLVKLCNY
Calcium-dependent protein kinase 1 (Plasmodium falciparum (isolate 3D7)), sequence (P62344 whole entry, looked up): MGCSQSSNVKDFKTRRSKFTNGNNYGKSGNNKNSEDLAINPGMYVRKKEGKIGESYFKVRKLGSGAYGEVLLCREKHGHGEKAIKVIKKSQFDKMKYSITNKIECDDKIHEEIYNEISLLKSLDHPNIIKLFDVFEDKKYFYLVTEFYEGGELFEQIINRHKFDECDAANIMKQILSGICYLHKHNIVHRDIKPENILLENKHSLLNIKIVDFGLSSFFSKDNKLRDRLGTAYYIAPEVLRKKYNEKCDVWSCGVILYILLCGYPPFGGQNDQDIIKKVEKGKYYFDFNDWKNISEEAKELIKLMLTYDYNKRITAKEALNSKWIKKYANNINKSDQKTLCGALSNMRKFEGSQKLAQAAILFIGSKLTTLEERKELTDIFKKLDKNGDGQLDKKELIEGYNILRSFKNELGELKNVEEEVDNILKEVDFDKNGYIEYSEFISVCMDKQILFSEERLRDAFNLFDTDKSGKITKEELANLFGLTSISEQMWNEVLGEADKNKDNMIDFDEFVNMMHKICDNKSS
L-lactate dehydrogenase (Plasmodium falciparum (isolate CDC / Honduras)), sequence (Q27743 whole entry, looked up): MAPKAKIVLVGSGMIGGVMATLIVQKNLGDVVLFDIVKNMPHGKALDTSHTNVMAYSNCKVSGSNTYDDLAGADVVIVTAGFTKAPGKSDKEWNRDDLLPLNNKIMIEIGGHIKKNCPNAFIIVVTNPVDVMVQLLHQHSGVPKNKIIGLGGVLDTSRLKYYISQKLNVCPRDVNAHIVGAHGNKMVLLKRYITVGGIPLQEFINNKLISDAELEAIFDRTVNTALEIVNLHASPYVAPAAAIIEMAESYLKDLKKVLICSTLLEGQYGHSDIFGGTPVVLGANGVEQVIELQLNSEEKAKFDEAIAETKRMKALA

With `COc1ccc(NC(=O)Nc2ccc(-c3cccc(-c4nc5c(C)cccc5[nH]4)c3)cc2)cc1`, the growth inhibition in assay [1] was 75% (active); in assay [4] it was 101% (active). Further, the inhibition was 33% in assay [2] and 4% in assay [3]. In addition, the outcome in assay [5], in assay [6], in assay [7] and in assay [8] was inactive.

Consider `CC(C)c1ccc(NS(=O)(=O)c2cccc(C(=O)NC3CCN(CC4CCCCC4)CC3)c2)cc1`, for which the figures for the growth inhibition in assay [1] and in assay [4] were 69% (active) and 93% (active), respectively. Further, the values for the inhibition in assay [2] and in assay [3] were 71% (active) and 0%, respectively. Further, the outcome in assay [5], in assay [6], in assay [7] and in assay [8] was inactive.

For `Cc1cc(C2CCN(CCCCNC(=O)c3ccc(NC(=O)c4ccc(Cl)cc4)cc3)CC2)c(C)cc1OC(C)C`, the growth inhibition in assay [1] was 92% (active); in assay [4] it was 100% (active). Moreover, the values for the inhibition in assay [2] and in assay [3] were 22% and 7%, respectively. The outcome in assay [5], in assay [6], in assay [7] and in assay [8] was inactive.

With `O=C(/C=C/c1ccc(Cl)c(Cl)c1)NCCCCCN1CCC(NC(=O)Nc2ccc(Br)cc2)CC1`, the growth inhibition is 7% in assay [1] and 101% (active) in assay [4]. Also, the inhibition in assay [2] was 36%; in assay [3], -3%. Also, the result in assay [5], in assay [6], in assay [7] and in assay [8] was inactive.

As for `CCCCN(CCCC)CCNC(=O)c1cccc(NC(=O)N2CCc3cc(SC)c(C(F)(F)F)cc32)c1`, the growth inhibition is 32% in assay [1] and 96% (active) in assay [4]. Also, the inhibition in assay [2] was 15%; in assay [3], -1%. Further, the outcome in assay [5], in assay [6], in assay [7] and in assay [8] was inactive.

Turning to `Cn1c(N)c(C(=O)CSc2nnc(-c3cccs3)n2Cc2ccccc2)c(=O)n(C)c1=O`, the growth inhibition in assay [1] was 68% (active); in assay [4] it was 85% (active). For the same compound, the inhibition is -13% in assay [2] and -3% in assay [3]. The outcome in assay [5], in assay [6], in assay [7] and in assay [8] was inactive.

Turning to `COc1cc2nc(N3CCC(CNC(=O)c4ccc(-c5ccc(C(=O)N(C)C)cc5C)cc4)CC3)nc(N3CCN(C)CC3)c2cc1OC`, the growth inhibition in assay [1] is 84% (active); in assay [4], 88% (active). The values for the inhibition in assay [2] and in assay [3] were 26% and -10%, respectively. Also, the result in assay [5], in assay [6], in assay [7] and in assay [8] was inactive.

As to `N#Cc1cccc(NC(=O)Nc2cccc(OC3CCN(Cc4ccccc4)CC3)c2)c1`, the growth inhibition in assay [1] is 48%; in assay [4], 100% (active). Also, the values for the inhibition in assay [2] and in assay [3] were 5% and 1%, respectively. The outcome in assay [5], in assay [6], in assay [7] and in assay [8] was inactive.

As for `COc1ccc(CNc2ccc3nc(N)nc(N)c3c2)cc1`, the growth inhibition in assay [1] is 84% (active); in assay [4], 99% (active). In addition, the inhibition in assay [2] is 39%; in assay [3], -4%. Besides, the result in assay [5], in assay [6], in assay [7] and in assay [8] was inactive.

Regarding `O=c1[nH]c(=O)n2c(nc3ccccc32)[nH]1`, the growth inhibition in assay [1] is -1%; in assay [4] it was 95% (active). Further, the inhibition was 21% in assay [2] and 6% in assay [3]. For the same compound, the result in assay [5], in assay [6], in assay [7] and in assay [8] was inactive.

In the case of `CN1CCCC(OC(=O)c2ccccc2)C1` (stereo not given), the growth inhibition is -2% in assay [1] and 100% (active) in assay [4]. The results for the inhibition in assay [2] and in assay [3] were 4% and -5%, respectively. The outcome in assay [5], in assay [6], in assay [7] and in assay [8] was inactive.

Take `Cc1cccc2[nH]c(-c3ccc(-c4ccc(C(=O)NCCN5CCCC5)cc4)s3)nc12`: the growth inhibition was 13% in assay [1] and 100% (active) in assay [4]. The inhibition was 20% in assay [2] and 3% in assay [3]. Further, the result in assay [5], in assay [6], in assay [7] and in assay [8] was inactive.

On to `COc1cc(Nc2nccc(N3CCC(NS(=O)(=O)c4ccc(NC(C)=O)cc4)CC3)n2)cc(OC)c1OC`, for which the growth inhibition is 42% in assay [1] and 91% (active) in assay [4]. The inhibition in assay [2] is -5%; in assay [3], -3%. The outcome in assay [5], in assay [6], in assay [7] and in assay [8] was inactive.

As to `N#Cc1ccc(NC(=NC2Cc3ccccc3C2)Nc2cccc(Cl)c2Cl)c(O)c1`, the growth inhibition in assay [1] is 77% (active); in assay [4], 94% (active). Also, the inhibition in assay [2] was 15%; in assay [3], -10%. Besides, the result in assay [5], in assay [6], in assay [7] and in assay [8] was inactive.

With `O=C(Nc1ccc(Cl)cc1)Nc1cccc(CCNCc2ccccc2)c1`, the growth inhibition in assay [1] was 12%; in assay [4] it was 101% (active). For the same compound, the inhibition in assay [2] was 16%; in assay [3], 6%. In addition, the result in assay [5], in assay [6], in assay [7] and in assay [8] was inactive.

On to `CCOC(=O)c1[nH]c(-c2cccnc2)nc1NC(=S)NCc1ccccc1`, for which the growth inhibition is 100% (active) in assay [1] and 101% (active) in assay [4]. Moreover, the inhibition in assay [2] was 10%; in assay [3], 1%. The result in assay [5], in assay [6], in assay [7] and in assay [8] was inactive.

For `COc1cc2nc(NCCc3ccccc3)nc(NCc3nccs3)c2cc1OC`, the values for the growth inhibition in assay [1] and in assay [4] were 93% (active) and 99% (active), respectively. Also, the inhibition in assay [2] is 1%; in assay [3], 0%. The result in assay [5], in assay [6], in assay [7] and in assay [8] was inactive.

In the case of `CCn1c(Sc2ccc([N+](=O)[O-])c(C#N)c2)nnc1-c1ccc(Cl)cc1`, the growth inhibition in assay [1] is 7%; in assay [4] it was 93% (active). Moreover, the inhibition was 2% in assay [2] and -2% in assay [3]. Further, the outcome in assay [5], in assay [6], in assay [7] and in assay [8] was inactive.

As for `COc1ccc(NC(=O)CSc2nc(-c3ccccc3Cl)ns2)cc1OC`, the growth inhibition in assay [1] was 63% (active); in assay [4], 97% (active). The inhibition in assay [2] was -1%; in assay [3], -2%. The result in assay [5], in assay [6], in assay [7] and in assay [8] was inactive.

Take `COc1ccc2nccc(NCC3(O)CCC(NCc4cc5c(cn4)OCCO5)CC3)c2n1` (stereo not given): the growth inhibition in assay [1] is 23%; in assay [4] it was 99% (active). For the same compound, the results for the inhibition in assay [2] and in assay [3] were 15% and -3%, respectively. The outcome in assay [5], in assay [6], in assay [7] and in assay [8] was inactive.
